Screening results as filed in PubChem BioAssay.
Compounds with a hit are over-represented: about 11% of the library has one in this group of screens.
NS1 inh = inhibitors of influenza NS1 protein function; Potency, µM (top dose mostly 46.1 µM), without a hit: at the highest dose activity, positive = more growth; actives 0.4% (n = 270,000); AID 2326; calls by dose curve; further: actives are rising curves; nearly all actives have a fitted effect of over 50% in size
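OD600 was taken as the measure of yeast growth restored by compound in an NS1-expressing S. cerevisiae strain. Cells had been washed out of glucose medium and diluted 1:100 into galactose -URA medium, pH 6.0.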
Pf growth 96h = P. falciparum growth inhibition at 96 hour, primary screen for plastid delayed-death inhibitors; P. falciparum luciferase reporter growth, 96 h; Potency, µM (titrated, usually from 28.7 µM), without a hit: at the highest dose activity change, negative = inhibition, most hits filed as inhibitors; actives 6.9% (n = 320,000); AID 504834; further: on the % scale 0 is the no-effect control and ±100 the full control effect
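Infected RBCs, 2% Hct / 0.05% parasitemia final; luciferase-reporter P. falciparum; cpd 96 h, 37 C, 5% CO2; luciferase detection reagent; luminescence.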
Pf growth 48h = inhibits P. falciparum growth in the first generation, 48 h. P. falciparum luciferase growth in erythrocytes, 48 h. Potency, µM (doses to about 28.7 µM), for inactives: at the highest dose activity change, negative = inhibition, hits mostly inhibitors. actives 5.9% (n = 310,000); further: on the % scale 0 is the no-effect control and ±100 the full control effect
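A one-generation exposure of luciferase-tagged malaria parasites in RPMI 1640/Albumax erythrocyte culture, 37 C and 5% CO2. Inhibition is inferred from decreased luminescence after adding detection reagent.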
AMA1 RON2 block = disrupts binding of P. falciparum AMA1 to RON2; Potency, µM (titrated, usually from 58.2 µM), inactives show top-dose activity change, negative = inhibition, most hits filed as inhibitors; actives 0.2% (n = 360,000); AlphaScreen AMA1-biotinylated RON2 peptide binding;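 further: 0% = vehicle wells and -100% = peptide control; nearly all actives have a fitted effect of over 45% in size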
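AMA1 (3D7) with his tag at 25 nM final met compounds first, then biotinylated RON2 peptide at 25 nM; detection used donor plus acceptor beads, 10 µg/mL apiece, read by AlphaScreen after 30 min at room temperature.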
Sm TGR inh = blocks Schistosoma mansoni thioredoxin glutathione reductase; Q962Y6; purified TGR, DTNB reduction, TNB absorbance 405 nm; Potency, µM (series often up to 114 µM), inactives show at the top dose activity change, negative = inhibition, usual class: inhibitors; actives 3% (n = 360,000); AID 485364; further: on the % scale 0 is the no-effect control and ±100 the full control effect; nearly all actives have a fitted effect of over 60% in size
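First, TGR (20 nM dispensed) and NADPH were mixed with compound. Second, a 15 min room-temperature incubation followed. Third, further NADPH and then DTNB were added to start the reaction. Finally, TNB absorbance was monitored kinetically.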
* marks the source's active call; other numbers are inactive results; u = inconclusive; x = not tested or not shown; [ ] = remark or other dose. Unless noted, the call rests on the fitted dose curve; in most records, active means well fitted curve in the direction sought with a large enough effect; inconclusive means small, poorly fitted or top-dose-only effect, or another doubt; inactive means no such curve, though single readings can be large; an effect the other way counts as inactive or inconclusive. Potency means the concentration at half of the fitted maximal effect.

SMILES	NS1 inh	Pf growth 96h	Pf growth 48h	AMA1 RON2 block	Sm TGR inh
Cc1ccc2c(=O)cc(C(=O)Nc3sc4c(c3C(=O)NCc3ccco3)CCC4)oc2c1C	x	x	x	x	8.2%
CCOC(=O)c1[nH]c2ccc(OC)cc2c1NC(=O)CN1CCc2ccccc2C1	-74.3%	11.7µM*	u	12.9%	-5.5%
Cn1c(N)c(C(=O)CSc2nnc(-c3ccccc3F)n2N)c(=O)n(C)c1=O	1.5%	10.4µM*	u	8.8%	-2.1%
Cc1cc[n+](CC(=O)c2ccc(NC(=O)c3ccccc3)cc2)c2ccccc12	-0.6%	u	1.65µM*	-25.7%	-0.6%
COc1ccc(C(C(=O)NCC2CCCO2)N(C(=O)CNC(=O)c2cccs2)c2ccc(C(C)=O)cc2)cc1OC (centres undefined)	4.9%	u	11.7µM*	-9.6%	x
Cc1cc(NC(=O)c2ccccc2)ccc1NC(=O)Cc1ccccc1	10.0%	4.15µM*	-12.4%	-5.2%	-9.6%
Cn1c(=O)c(C(=O)COC(=O)c2cc(-c3ccco3)nc3ccccc23)c(N)n(Cc2ccccc2)c1=O	8.91µM*	6.57µM*	5.22µM*	x	3.16µM*
COc1ccc(OCc2nnc(SCC(N)=O)n2-c2ccccc2OC)cc1	-17.1%	x	-10.0%	3.7%	-17.9%
Cc1cc(C)c2oc(C(=O)N(Cc3cccs3)C3CCS(=O)(=O)C3)cc(=O)c2c1 (centres undefined)	-7.6%	-8.8%	-11.0%	9.1%	5.9%
CC1C(=O)C(C)C(c2cc(Br)ccc2O)NC1c1cc(Br)ccc1O (centres undefined)	x	x	x	84.6%	x
CSc1nc(Oc2ccc(Cl)cc2)c2sccc2n1	4.5%	9.28µM*	u	1.2%	-0.2%
COC(=O)/C(=C/c1ccco1)NC(=O)c1ccco1	13.6%	-7.8%	11.5%	2.2%	39.8µM*
O=C(CCCN1C(=O)/C(=C/c2cccs2)SC1=S)NNC(=O)c1ccccc1O	8.2%	3.29µM*	8.8%	1.0%	-15.2%
O=C(Nc1ccccc1N1CCN(c2ccccc2)CC1)c1ccccc1	x	u	-5.1%	-25.5%	0.0%
COc1ccc(-n2c(COc3ccc(C)cc3)nnc2SCC(=O)O)cc1	u	u	-52.0%	-7.6%	2.6%
S=C1NC2(CCCCC2)Nc2ccccc21	7.3%	16.9%	-17.3%	-2.6%	0.0%
COC(C[C@@H]1O[C@H]1[C@H](O)COCc1ccccc1)OC	-0.1%	0.0%	45.2%	8.7%	5.1%
COc1ccc(C2=C(C=Nc3c(C)n(C)n(-c4ccccc4)c3=O)C(c3ccccc3C)c3ccccc3O2)cc1OC (centres undefined)	u	x	0.329µM*	-26.6%	-11.4%
COc1cc(S(=O)(=O)N2CCC(c3nc4ccccc4s3)CC2)ccc1S(=O)(=O)NC1CCCC1	2.8%	9.28µM*	u	-2.5%	5.3%
O=C(Nc1ccc(F)c(F)c1)C1CCCCC1	x	64.6%	21.4%	1.4%	-5.4%
COc1ccc(OC)c(NC(=O)COc2ccc3c(c2)CCC3)c1	x	u	13.1µM*	-4.4%	-5.2%
COc1cc(OC)cc(N(C(=O)CNC(=O)c2cccs2)C(C(=O)NCC2CCCO2)c2ccccc2)c1 (centres undefined)	-6.2%	u	5.86µM*	12.1%	9.8%
S=C(NCc1cccs1)Nc1cccc(Cl)c1	-9.9%	u	u	-0.4%	-20.9%
O=c1cc(CN2CCN(Cc3ccccc3)CC2)c2cc(O)ccc2o1	1.2%	u	-23.6%	-2.2%	-15.4%
O=c1c2ccccc2ncn1-c1cccc(Br)c1	-15.1%	1.65µM*	25.9%	-2.1%	12.6%
O=C(CSc1nc2ncc(Cl)cc2[nH]1)c1ccc2c(c1)OCO2	-12.4%	36.5%	u	32.8%	-1.5%
CCc1ccc(NC(=O)CN2C(=O)C(c3ccc(C)cc3)=NC23CCCCC3)cc1	x	x	x	x	2.1%
O=C(NCC(c1ccco1)S(=O)(=O)c1cccs1)c1ccc(F)c(F)c1 (centres undefined)	x	x	x	x	15.8µM*
COc1ccccc1-c1n[nH]c(=S)n1-c1ccccc1	-3.8%	13.1µM*	90.4%	42.1%	-21.8%
Cc1c(C(=O)Nc2ccc(S(=O)(=O)N(C)C3CCN(C)CC3)cc2)oc2c(Cl)cccc12	x	2.62µM*	2.94µM*	-7.3%	-10.1%
